A selection: hits, their analogues and other compounds. The true share with any hit is near 7.2%.
FMDV inh – foot and mouth disease virus antiviral activity. FMDV antiviral cell-based qHTS. Potency, µM (series often up to 57.9 µM), without a hit: at the highest dose activity change, negative = inhibition, usual class: inhibitors. 1.2% of 410,000 active. AID 1159524; calls by dose curve; tested in HEK293T cells; further: read-out not given here; on the % scale 0 is the no-effect control and ±100 the full control effect; nearly all actives have a fitted effect of over 45% in size
Marburg entry inh – blocks Marburg virus binding to or entry into cells; Marburg virus pseudotyped entry inhibition, cell reporter; Potency, µM (doses to about 37.8 µM), for inactives: at the highest dose activity change, negative = inhibition, most hits filed as inhibitors; 1.8% of 300,000 active; AID 540276; calls by dose curve; tested in HEK293 cells; further: on the % scale 0 is the no-effect control and ±100 the full control effect
HCV inh – blocks hepatitis C virus | Huh7.5.1 HCVcc-Cre infection, luciferase reporter, 44 h | Potency, µM (titrated, usually from 41.8 µM), for inactives: at the highest dose activity change, negative = inhibition, most hits filed as inhibitors | 3.4% of 340,000 active; further: on the % scale 0 is the no-effect control and ±100 the full control effect
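Cells seeded at 1,000/well and cultured 4 h, then compounds added followed by HCVcc-Cre virus (~0.5 moi). After 44 h further culture, luciferase substrate was added, plates held 15 min at room temperature, and luminescence read for 15 sec.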
Sm TGR inh – inhibitors of Schistosoma mansoni thioredoxin glutathione reductase. purified TGR, DTNB reduction, TNB absorbance 405 nm. Potency, µM (highest dose often 114 µM), for the others: at the top dose activity change, negative = inhibition, hits mostly inhibitors. 3% of 360,000 active. AID 485364; further: on the % scale 0 is the no-effect control and ±100 the full control effect; nearly all actives have a fitted effect of over 60% in size
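Kinetic colorimetric format: TGR-catalysed, NADPH-driven DTNB reduction monitored via TNB absorbance. Enzyme dispensed at 20 nM; compound exposure 15 min at room temperature before reaction start.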
RE007 growth inh – less growth of the S. pombe RE007 Vpr strain; S. pombe RE007 Vpr strain, BacTiter-Glo ATP luminescence, 24 h; Potency, µM (series often up to 92.2 µM), for inactives: top-dose activity change, negative = less growth, actives largely listed as inhibitors; 0.21% of 360,000 active; AID 651644; active means well fitted falling curve with a large enough effect; inconclusive means small, poorly fitted or top-dose-only effect; inactive means no such curve, though single readings can be large or run the other way; further: on the % scale 0 is the no-effect control and ±100 the full control effect; nearly all actives have a fitted effect of over 50% in size
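Fission yeast RE007 carrying one integrated HIV-1 vpr copy, seeded at OD 0.01 in PMG+AL medium with 23 nL pinned compound. Grown 24 h at 30 degrees; viability read by BacTiter-Glo luminescence after 5 min.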
LASV entry inh – Lassa virus entry inhibition; Lassa virus pseudotype entry inhibition, cell reporter; AID 540256; Potency, µM (doses to about 37.9 µM), for the others: top-dose activity change, negative = inhibition, usual class: inhibitors; 1.2% of 300,000 active; calls by dose curve; tested in HEK293 cells; further: on the % scale 0 is the no-effect control and ±100 the full control effect; nearly all actives have a fitted effect of over 50% in size
HCV inh confirm – HCV inhibition, cherry-pick confirmation | shares compounds with HCV inh | HCVcc-Cre infectious virus cell assay, luciferase, inhibition | Potency, µM (titrated, usually from 41.8 µM), inactives show top-dose activity, negative = inhibition, usual class: inhibitors | 78% of 640 active | AID 720575; further: nearly all actives have a fitted effect of over 80% in size
HCV host tox – host cell cytotoxicity counter-screen for HCV inhibitors; shares compounds with HCV inh; HCV host cell line cytotoxicity counterscreen; Potency, µM (doses to about 41.8 µM), inactives show at the highest dose activity change, negative = cytotoxicity, actives largely listed as inhibitors; 22% of 640 active; AID 720576;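 further: 44 h compound exposure; on the % scale 0 is the no-effect control and ±100 the full control effect; nearly all actives have a fitted effect of over 55% in size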
Starred values were filed as active, the others as inactive; u = inconclusive; x = not tested or not shown; [ ] = remark or other dose. Unless noted, the call rests on the fitted dose curve; in most records, active means well fitted curve in the direction sought with a large enough effect; inconclusive means small, poorly fitted or top-dose-only effect, or another doubt; inactive means no such curve, though single readings can be large; an effect the other way counts as inactive or inconclusive. Potency means the concentration at half of the fitted maximal effect.

SMILES | FMDV inh | Marburg entry inh | HCV inh | Sm TGR inh | RE007 growth inh | LASV entry inh | HCV inh confirm | HCV host tox
CCN1/C(=C/c2ccc3cc(C)cc(C)c3[n+]2CC)Sc2cc(C)ccc21 | u | x | 7.08µM* | -17.9% | u | x | 7.91µM* | 7.91µM*
Fc1ccc(C2=NC(c3cccc(C(F)(F)F)c3)=Nc3ccccc3N2)cc1 | -8.7% | u | x | 3.3% | x | u | x | x
CCCCCOc1ccccc1CN1C(=O)C(=O)c2cc(C)ccc21 | 0.0% | -26.0%[46.1 µM] | x | -16.6% | x | -18.9%[46.1 µM] | x | x
COc1ccc([N+](=O)[O-])cc1NC(=O)CSc1ccc2ccccc2c1 | -25.3% | -17.0% | u | -19.8% | 27.9% | -10.1% | 12.5µM* | u
COc1cc(NC(=O)c2ccccc2F)c(OC)cc1NC(=O)CN1CCOCC1 | 38.4% | 0.8%[46.1 µM] | u | x | -8.0% | -17.8% | u | 11.3%
COc1ccc(CCn2c(SCC(=O)Nc3cc(C)on3)nc3ccsc3c2=O)cc1OC | -10.0% | u | u | 7.6% | -6.6% | -43.1% | u | 25.0%
COc1cc(N)c(Cl)cc1C(=O)N[C@H]1CCN(CCCOc2ccc(F)cc2)C[C@H]1OC | u | x | 1.78µM* | -7.7% | -8.7% | x | 4.45µM* | 4.0%
CC1(c2ccc3ccccc3c2)NC(=O)N(CC(=O)N2CCC(C(N)=O)CC2)C1=O (stereo unspecified) | -17.7% | 8.5%[46.1 µM] | 28.4% | -1.3% | 8.1% | u | x | x
CCN1CCN(c2ccc(S(=O)(=O)N3CCOCC3)cc2NC(=O)c2cccc([N+](=O)[O-])c2)CC1 | -5.9% | u | u | x | 6.3% | 7.9%[46.1 µM] | x | x
CC1CN(S(=O)(=O)c2cccc(C(=O)Nc3ccc(N4CCCCC4)cc3)c2)CC(C)O1 (stereo unspecified) | -16.5% | x | x | x | 19.7% | x | x | x
CC(C)CNC(=S)N(CCN(C)C)Cc1cc2cc3c(cc2[nH]c1=O)OCO3 | -15.7% | 5.5%[46.1 µM] | 4.47µM* | 1.3% | 94.4% | u | 0.5% | 16.6%
CCCn1c(=NC(=O)c2ccco2)c(C(=O)OCC)cc2c(=O)n3ccccc3nc21 | x | -13.7% | u | u | -7.8% | -10.7% | u | 20.6%
Cc1cc(NC(=S)N(CCN2CCCCC2)Cc2ccco2)ccc1Cl | 2.6% | u | 8.91µM* | 2.5% | -9.8% | u | 25µM* | -13.5%
Cc1ccc(NC(=O)CCC2CC(C)(C)OC2=O)cc1 (stereo unspecified) | -0.9% | 14.2% | 3.98µM* | -0.1% | -20.7% | -0.4%[46.1 µM] | 0.6% | -2.0%
COCCn1c(SCC(=O)Nc2cc(Cl)ccc2OC)nc2c([nH]c3ccccc32)c1=O | -16.6% | x | x | 2.3% | x | -4.5%[46.1 µM] | x | x
Cc1nn(C)c(Nc2ccc(Br)cc2)c1Br | u | -21.9%[46.1 µM] | 3.55µM* | -0.9% | 38.2% | x | 4.99µM* | 8.87µM*
Cc1cc(C(=O)CSc2nnc(-c3ccco3)o2)c(C)n1Cc1ccco1 | -22.5% | -18.0% | u | u | -22.7% | 1.5% | 15.8µM* | u
Cc1cccc(CN2CCN(CC(=O)NCCCN3CCN(c4ccc(F)cc4)CC3)C2=O)c1 | u | u | 5.62µM* | -4.3% | -10.0% | -12.3% | 22.3µM* | u
Cc1cc(C)cc(N=c2c([N+](=O)[O-])nn(-c3ccc(Cl)cc3)n2O)c1 | 0.8% | -24.7% | u | -13.2% | -12.3% | -20.9% | 15.8µM* | 22.0%
Cc1cc(SCC(=O)c2ccccc2)n2ncc(-c3ccccc3)c2n1 | 56.0% | x | u | -10.1% | 5.8% | x | u | 51.2%
COc1ccc(COC(=O)NN=C2C[C@@H](O)[C@@H](O)[C@@H]3[C@H]4C(=O)N([C@@H](C)c5ccccc5)C(=O)[C@@H]4CC[C@H]23)cc1 | x | -0.6%[14.2 µM] | x | x | x | u | x | x
CCOC(=O)c1cccc(NC(=O)c2cc3sccc3n2C)c1 | -16.5% | 10.0% | 3.16µM* | -0.5% | -12.8% | -6.8% | 25µM* | -28.6%
CCCCC(=O)Nc1ccc(NC(=O)c2ccc3c(c2)OCO3)cc1OC | 26.5% | 3.4% | 2.51µM* | -1.8% | -6.1% | 14.5% | u | 17.9%
CCOC(=O)c1ccc(NC(=O)c2cc3cc(C)ccc3n2C)cc1 | -16.8% | -4.8%[46.1 µM] | x | 1.6% | x | 0.2%[46.1 µM] | x | x
CCOC(=O)C1=C(C)N=c2s/c(=C/c3ccco3)c(=O)n2C1c1cccc(OC)c1 (stereo unspecified) | -26.6% | u | u | -35.6% | -2.4% | u | u | 39.5%
SMILES | FMDV inh | Marburg entry inh | HCV inh | Sm TGR inh | RE007 growth inh | LASV entry inh | HCV inh confirm | HCV host tox
Cc1c(C(=O)NCC2(N3CCOCC3)CCCC2)cnn1-c1nccc(-c2ccccc2F)n1 | -1.6% | x | x | x | x | x | x | x
O=C(Cc1ccccc1)Nc1ccc(N2CCCC2)cc1 | 23.9% | 6.8%[46.1 µM] | -17.2% | u | -11.1% | 15.3% | x | x
O=C(OCc1ccc(Br)cc1)c1cc([N+](=O)[O-])ccc1N1CCOCC1 | 0.0% | x | x | x | -6.0% | x | x | x
COc1cc(NC(=O)c2ccccc2OCc2ccccc2)cc(OC)c1OC | u | x | u | 16.3% | -24.5% | x | 14.1µM* | 12.3%
O=c1c2ccccc2nnn1CSc1nnc(COc2ccc(Cl)cc2)n1Cc1ccco1 | 0.2% | -0.7% | u | -14.7% | 4.7% | -21.1% | x | x
C=C(c1ccccc1Cl)[n+]1ccccc1 | -12.1% | u | 4.47µM* | -4.3% | -7.1% | -11.8% | 7.05µM* | 25µM*
COc1ccccc1C(=O)NC1=NC(c2ccc(Br)cc2)CC(=O)N1 (stereo unspecified) | 33.9% | u | x | 5.0% | x | -29.7%[46.1 µM] | x | x
COc1cc(/C=C/C(=O)NC2CCCCC2)cc(OC)c1OC | 12.8% | 1.4% | u | -15.8% | 16.5% | -18.1% | u | 25.4%
Cc1nc(-c2cnn(-c3ccccc3)c2)c2cc(C)oc2n1 | -24.5% | u | 7.08µM* | 0.2% | -1.5% | -1.8% | 15.8µM* | 46.3%
CCOC(=O)CC(=O)CSc1nc2sc(C)cc2c(=O)n1Cc1ccco1 | -28.2% | -4.7% | u | -10.4% | 9.2% | -0.1% | 11.2µM* | 25.0%
COc1ccc2oc(C(=O)c3ccccc3)c(NC(=O)CN3CCN(C)CC3)c2c1 | -11.8% | -5.8% | 1.5% | 1.2% | 11.8% | 1.6% | x | x
Cc1c(C(=O)Nc2cccc([N+](=O)[O-])c2)csc1-c1ccccc1 | -1.3% | u | 7.08µM* | -2.5% | 0.7% | u | 11.2µM* | u
[O-][n+]1onc2c3cc(-c4ccccc4)nnc3ccc21 | 16.9% | -14.1% | u | 12.1% | 0.2% | -5.8% | u | -20.5%
O=C1c2ccccc2C(=O)N1CCCCN(C(=O)c1ccco1)c1ccc(Cl)cc1 | u | -11.9% | -24.4% | 0.0% | 7.7% | -4.9% | x | x
COc1cc(Cl)c(C)cc1NC(=O)CSc1cc(Cl)ccc1Cl | -13.0% | -15.0% | u | -5.9% | 4.7% | u | 11.2µM* | -28.3%

Bioassay records (PubChem BioAssay)
